# ELG1 genotoxic = inducers of genotoxicity in HEK293T ELG1-luciferase cells; HEK293T ELG1-luciferase reporter, luminescence, 16 h; Potency, µM (series often up to 46 µM), for inactives: top-dose activity change, positive = activation, usual class: activators; 330,000 compounds, 1.3% hits; further: % of control where 0% means no effect; nearly all actives have a fitted effect of over 60% in size
#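 Genotoxic stress is detected as increased luminescence from luciferase-tagged ELG1 in HEK293T cells, measured with ONE-Glo after a 16 hr treatment at 37 °C.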
# NPC1 prom act = NPC1 promoter activation | Huh7 NPC1 promoter luciferase reporter, 24 h | Potency, µM (titrated, usually from 9.22 µM), inactives show at the top dose activation, actives largely listed as activators | 320,000 compounds, 2.4% hits; further: % of control where 0% means no effect; nearly all actives have a fitted effect of over 60% in size
#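 Luminescence from an NPC1 promoter-driven luciferase reporter in stably transfected Huh7 cells was measured after 24 h compound treatment at 37 °C, followed by 10 min ambient incubation with luciferase detection reagent.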
# ELG1 repair inh = blocks ELG1-dependent DNA repair in HEK293T cells; HEK293T ELG1-luciferase reporter, luminescence, 16 h; DNA damage induced by 5-fluorouridine; Potency, µM (highest dose often 46.1 µM), without a hit: top-dose activity change, negative = inhibition, usual class: inhibitors; 330,000 compounds, 2.3% hits; AID 504467; further: on the % scale 0 is the no-effect control and ±100 the full control effect; nearly all actives have a fitted effect of over 55% in size
#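 Overnight (16 hr) co-exposure of 2,000 cells/well to 5-fluorouridine and compound at 37 °C preceded detection. Luciferase was quantified via ONE-Glo luminescence; loss of signal denotes inhibition.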
# FLuc counter = firefly luciferase modulation, counter-screen for miR-21 project | purified FLuc, Km substrates, luminescence inhibition | Potency, µM (doses to about 57.5 µM), for the others: at the highest dose activity change, negative = inhibition, most hits filed as inhibitors | 360,000 compounds, 6.9% hits | AID 588342;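 further: plate controls were vehicle for no effect and reference inhibitor for full effect; nearly all actives have a fitted effect of over 55% in size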
# Target sequence (P08659 whole entry, looked up): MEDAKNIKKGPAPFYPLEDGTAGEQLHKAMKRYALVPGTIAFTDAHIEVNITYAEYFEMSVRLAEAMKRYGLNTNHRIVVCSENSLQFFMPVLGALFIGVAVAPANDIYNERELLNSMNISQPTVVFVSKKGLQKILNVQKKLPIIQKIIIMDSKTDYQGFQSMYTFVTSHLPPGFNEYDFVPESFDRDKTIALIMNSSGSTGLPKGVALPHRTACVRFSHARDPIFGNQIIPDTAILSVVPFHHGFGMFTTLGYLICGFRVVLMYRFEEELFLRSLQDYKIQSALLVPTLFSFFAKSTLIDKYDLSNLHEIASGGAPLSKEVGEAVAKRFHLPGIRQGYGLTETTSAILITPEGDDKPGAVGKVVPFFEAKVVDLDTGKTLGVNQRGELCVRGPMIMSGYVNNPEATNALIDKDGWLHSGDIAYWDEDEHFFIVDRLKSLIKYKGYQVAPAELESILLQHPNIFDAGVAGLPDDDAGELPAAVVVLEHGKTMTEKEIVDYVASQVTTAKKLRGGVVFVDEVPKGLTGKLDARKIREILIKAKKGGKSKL
#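 Purified P. pyralis luciferase, 10 nM final, with Km-level 10 uM D-luciferin and 10 uM ATP in 50 mM Tris acetate pH 7.5, 10 mM Mg acetate, 0.01% Tween-20, 0.05% BSA; 6-point qHTS titration about 60 µM downward; luminescence read.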
# SMN2 splice up = increases expression of the SMN2 splice variant. AID 1458. HEK293 SMN2-luciferase splicing reporter, luminescence, 30-36 h. 210,000 compounds, 2.8% hits. Potency, µM (titrated, usually from 46.1 µM), without a hit: at the top dose activity change, positive = activation, actives largely listed as activators; further: % of control where 0% means no effect; nearly all actives have a fitted effect of over 55% in size
#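 HEK293 cells carry an SMN2 […]–luciferase reporter in which exon 7 inclusion puts luciferase in frame. Cells were plated 10-12 h before compound addition, then incubated 30-36 h at 37C. ONE-Glo luminescence was read; sodium butyrate at 4.5 mM final served as control.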
# Rab9 promoter act = Rab9 promoter activation; Huh7 Rab9 promoter-luciferase reporter, luminescence, 24 h; 320,000 compounds, 2.8% hits; Potency, µM (series often up to 9.22 µM), inactives show top-dose activation, negative = inhibition, actives largely listed as activators; AID 485297; further: % of control where 0% means no effect; nearly all actives have a fitted effect of over 60% in size
#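 Luminescence from Amplite-detected luciferase (10 minutes, ambient) reports Rab9 promoter activation. Before that, stable Rab9-luciferase Huh7 cells (1500/well, reduced-serum OP-MEM I plus 10% FBS) were exposed to compound for 24 hours at 37C.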
# * hit, by the source's call; ? = inconclusive; . = no result shown. The list is not random: actives were taken first. Their share in the collection is about 9.2%. The call rests on the fitted dose curve; in most records, active means well fitted curve in the direction sought with a large enough effect; inconclusive means small, poorly fitted or top-dose-only effect, or another doubt; inactive means no such curve, though single readings can be large; an effect the other way counts as inactive or inconclusive. Potency means the concentration at half of the fitted maximal effect.
SMILES,ELG1 genotoxic,NPC1 prom act,ELG1 repair inh,FLuc counter,SMN2 splice up,Rab9 promoter act
O=C(Oc1ccc2c(c1)OCO2)c1cc2c(s1)CCC2,1%,13%,-1%,3.8µM*,14%,-7%
Cc1cccc(-n2c(=O)c3c4c(sc3n3c(C)nnc23)CCCC4)c1,.,.,.,0%,.,.
Cc1[nH]nc(Nc2ccc(Br)cc2)c1[N+](=O)[O-],?,2.8µM*,?,9.5µM*,.,3.2µM*
Cn1nnnc1SCc1nc2ccccc2s1,14%,20%,?,?,?,?
COc1ccccc1N(CC1CO1)S(=O)(=O)c1ccc(C)cc1 (stereo not given),-3%,-2%,0%,0%,.,-1%
O=C(Nc1ccc2c(c1)C(=O)OC2)c1ccc(C(F)(F)F)cc1,8%,9%,0%,4%,.,9%
COc1ccc(N2CC(C(=O)N[C@H](C(=O)NC3CCCCC3)C(C)C)CC2=O)cc1 (stereo not given in full),0%,1%,1%,1%,.,0%
COc1cccc(/C=C2\SC(=S)N(CCC(=O)Nc3ccc(O)cc3)C2=O)c1,?,0%,?,?,.,1%
Cc1ccc(C(=O)COC(=O)c2cnccn2)cc1C,1%,1%,7%,21µM*,6%,1%
c1ccc(-c2nnc(-c3ccccn3)s2)nc1,?,0.1µM*,?,1.3µM*,.,0.089µM*
COc1cccc(/C=C2/SC(=S)N(CC(=O)NNC(=O)c3ccccc3OC)C2=O)c1,3%,-2%,-1%,13µM*,.,0%
Cc1ccc(OCCn2c(-c3ccc(Br)cc3)nc3ccccc3c2=O)cc1C,.,.,.,-13%,-1%,.
COc1ccc(Nc2nc(N)nc(CSC(=S)N3CCN(c4ccccc4)CC3)n2)cc1,-7%,-1%,12µM*,-8%,-33%,0%
N#C/C(=C(/O)c1cccs1)c1nc2ccccc2[nH]1,-5%,?,-4%,?,.,?
Cc1ccc[n+](CC(=O)Nc2ccc([N+](=O)[O-])cc2)c1,-7%,-4%,-8%,-1%,.,-2%
COc1ccccc1N(C(=O)c1csnn1)C(C(=O)NC1CCCC1)c1ccccc1 (stereo not given),3%,-4%,4%,-1%,.,1%
c1cncc(-c2noc(-c3cccc4ccccc34)n2)c1,8.2µM*,16%,?,7.6µM*,8%,?
CCN(CC)c1ccc(O)c(C=Nc2ccc(C)c(C)c2)c1,?,26%,7%,3.4µM*,5%,?
COc1cccc(CNC(=O)N2CCN(c3ccccc3)CC2)c1,5%,2%,-7%,4%,.,0%
C=CCOc1cccc(/C=C/c2nc3ccccc3c(=O)[nH]2)c1,9.2µM*,?,?,1.5µM*,.,3.5µM*
COc1ccccc1-c1noc(-c2ccccc2C(=O)Nc2cccnc2)n1,-5%,-4%,-13%,15µM*,24%,-3%
Brc1ccc(-c2ccccc2)cc1,2%,8%,14%,-2%,5%,-9%
COc1cccc(/C=C2\Oc3cc(OCC(=O)N4CCC[C@H]4C(=O)O)ccc3C2=O)c1,8%,0%,27%,2.7µM*,.,-3%
COc1ccc(-n2c(=O)c3ccccc3n(Cc3ccccc3C)c2=O)c(OC)c1,.,.,.,-6%,-1%,.
CCn1cc(C(=O)O)c(=O)c2cc(F)c(N3CCN(C(=O)Nc4ccccc4)CC3)cc21,-36%,-3%,?,0%,18µM*,2%
SMILES,ELG1 genotoxic,NPC1 prom act,ELG1 repair inh,FLuc counter,SMN2 splice up,Rab9 promoter act
C=CCN1CN(S(=O)(=O)c2cccc(Cl)c2)c2nc3ccccc3nc21,1%,-2%,0%,0%,.,1%
COc1ccccc1CCNS(=O)(=O)CCNC(=O)c1ccccc1,1%,-5%,-9%,4%,.,-1%
CCOc1cc(CNc2ccc(N3CCCC3)cc2)cc(Cl)c1OC,10%,13%,?,27µM*,-3%,20%
Cc1cc(N2CCOCC2)n2ncc(-c3ccccc3Cl)c2n1,9.2µM*,2.5µM*,?,2.7µM*,.,2.5µM*
CCCOc1ccc(Oc2ccc(S(=O)(=O)N3CCN(C)CC3)cn2)cc1,?,-2%,?,0%,.,-1%
COc1ccc(OC)c(C(C)NC(=O)Cn2c(=O)cc(C)c3c(C)nn(-c4ccc(C)cc4)c32)c1 (stereo not given),.,.,.,-5%,.,.
O=C(Nc1ccc(Cl)cc1)Nc1nnc(-c2ccncc2)s1,-11%,-18%,3.7µM*,-17%,-57%,-33%
O=C(Nc1ccc(Cc2ccncc2)cc1)C1CCC(N2C(=O)C3C4C=CC(C4)C3C2=O)CC1 (stereo not given),-13%,0%,6.5µM*,1%,-46%,-9%
N#CC1=C(N)Oc2n[nH]c(-c3ccccc3)c2C12C(=O)Nc1ccccc12 (stereo not given),0%,1%,-1%,-1%,5.6µM*,-5%
COC(=O)c1c(C)[nH]c(C(=O)/C=C/c2ccccc2F)c1C,4.6µM*,1.3µM*,?,0.3µM*,.,1µM*
COc1ccccc1CN1CCC(n2nccc2NC(=O)CCCc2ccccc2)CC1,-8%,-2%,?,-1%,.,-2%
Cc1ccc(NC(=O)c2sc3ncn(CC(=O)N4CCOCC4)c(=O)c3c2C)c(Br)c1,13%,10%,-7%,?,.,16%
CCN(CC)S(=O)(=O)c1cccc(NC(=O)c2ccc(C#N)cc2)c1,-9%,-4%,?,-1%,-22%,-14%
CCOC(=O)CN(C(=O)COC(=O)C1=NNC(=O)CC1)c1ccc(F)cc1,1%,.,?,.,.,.
COc1ccc(NC(=O)Nc2ccc(N3CCOCC3)c3nonc23)c(OC)c1,6%,0%,18%,-1%,7%,-3%
COC(=O)COc1ccc(S(=O)(=O)NCc2ccc3c(c2)OCO3)cc1C,-7%,-2%,-10%,5%,.,10%
CCCCc1nc2cc(C(=O)N3CCC(OCCOC)CC3)ccc2o1,?,18%,29%,?,.,15%
COc1ccc2[nH]c(C)c(CCN(Cc3cccs3)C(=S)Nc3cccc(F)c3)c2c1,-4%,0%,16µM*,1%,-66%,-8%
CCCc1cc2c(=O)c(-c3ccc4c(c3)OCCO4)c(C)oc2cc1OS(C)(=O)=O,-9%,-1%,13µM*,-7%,-74%,2%
